HCV inhibitor – blocks hepatitis C virus | AID 651820 | Huh7.5.1 HCVcc-Cre infection, luciferase reporter, 44 h | hit rate 3.4% among 340,000 | Potency, µM (doses to about 41.8 µM), inactives show at the top dose activity change, negative = inhibition, actives largely listed as inhibitors; further: on the % scale 0 is the no-effect control and ±100 the full control effect
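Cells seeded at 1,000/well and cultured 4 h, then compounds added followed by HCVcc-Cre virus (~0.5 moi). After 44 h further culture, luciferase substrate was added, plates held 15 min at room temperature, and luminescence read for 15 sec.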
AMA1 RON2 block – inhibitors of Plasmodium falciparum AMA1-RON2 interaction; AlphaScreen AMA1-biotinylated RON2 peptide binding; Potency, µM (doses to about 58.2 µM), for inactives: at the top dose activity change, negative = inhibition, usual class: inhibitors; hit rate 0.2% among 360,000; AID 720542;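 further: 0% = vehicle wells and -100% = peptide control; nearly all actives have a fitted effect of over 45% in size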
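AMA1 (3D7) with his tag at 25 nM final met compounds first, then biotinylated RON2 peptide at 25 nM; detection used donor plus acceptor beads, 10 µg/mL apiece, read by AlphaScreen after 30 min at room temperature.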
Pf growth 48h – inhibits P. falciparum growth in the first generation, 48 h. hit rate 5.9% among 310,000. AID 504832. Potency, µM (top dose mostly 28.7 µM), inactives show top-dose activity change, negative = inhibition, usual class: inhibitors. P. falciparum luciferase growth in erythrocytes, 48 h; further: on the % scale 0 is the no-effect control and ±100 the full control effect
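Cell-based growth assay: transgenic P. falciparum expressing firefly luciferase, cultured in red cells within RPMI 1640 containing 0.5% w/v Albumax, 24 mM bicarbonate and gentamycin. A drop in luciferase activity indicates inhibition.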
SARS PLP yeast – inhibitors of SARS-CoV papain-like protease in yeast; S. cerevisiae expressing SARS-CoV PLpro, growth rescue; Potency, µM (top dose mostly 32.9 µM), without a hit: at the top dose activity, positive = growth rescue, usual class: activators; hit rate 0.19% among 330,000; calls by dose curve; further: 0% is about no effect; nearly all actives have a fitted effect of over 55% in size
NS1 inh – blocks influenza NS1 protein function; Potency, µM (highest dose often 46.1 µM), without a hit: at the highest dose activity, positive = more growth; hit rate 0.4% among 270,000; AID 2326; calls by dose curve; further: actives are rising curves; nearly all actives have a fitted effect of over 50% in size
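Read-out: OD600 growth recovery of NS1-expressing budding yeast. Cells grown overnight at 30C in -URA glucose medium, washed, resuspended and diluted 1:100 in 2% galactose assay medium, pH 6.0. Same strain lacking NS1 served as positive control.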
Pf growth 96h – P. falciparum growth inhibition at 96 hour, primary screen for plastid delayed-death inhibitors; Potency, µM (highest dose often 28.7 µM), inactives show at the highest dose activity change, negative = inhibition, usual class: inhibitors; P. falciparum luciferase reporter growth, 96 h; hit rate 6.9% among 320,000; AID 504834; further: on the % scale 0 is the no-effect control and ±100 the full control effect
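Cell-based qHTS: luciferase-tagged P. falciparum in erythrocytes (2% hematocrit, 0.05% parasitemia final) incubated with compounds for 96 hours, 37 C, 5% CO2; luciferase detection reagent then added and luminescence measured.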
Numbers without * were called inactive; ? = inconclusive; · = no result given; [ ] = another dose, or the depositor's remark. Shown are actives, neighbours in structure and some others; about 12% of the full set was active somewhere. Unless noted, the call rests on the fitted dose curve; in most records, active means well fitted curve in the direction sought with a large enough effect; inconclusive means small, poorly fitted or top-dose-only effect, or another doubt; inactive means no such curve, though single readings can be large; an effect the other way counts as inactive or inconclusive. Potency means the concentration at half of the fitted maximal effect.

SMILES | HCV inhibitor | AMA1 RON2 block | Pf growth 48h | SARS PLP yeast | NS1 inh | Pf growth 96h
Cc1cc(C)n(-c2ccc(C(=O)Nc3ccc(S(=O)(=O)N(C)C)cc3)cc2)n1 | ? | -14.4% | 14.7µM* | 28.7% | -18.5% | ?
FC(F)(F)COc1nc(N/N=C/c2cccnc2)nc(N2CCCCC2c2ccccn2)n1 (centres undefined) | ? | 11.1% | 11.7µM* | -1.0% | · | 9.28µM*
O=C(/C=C/c1cccc(Br)c1)N1CCN(c2ccccn2)CC1 | 22.4% | -10.4% | -16.1% | -0.2% | · | ?
CC(NCC1(N2CCOCC2)CCCCC1)C(=O)Nc1ccc(Cl)cc1Cl (centres undefined) | -11.9% | -4.9% | ? | -3.1% | · | 9.28µM*
COc1ccc(N2C(=O)c3ccccc3NC(=O)C2C(=O)Nc2ccc3c(c2)OCCO3)cc1 (centres undefined) | · | -7.0% | · | · | · | ·
CCCC1=Nc2cc(C(=O)N3CCC(C(N)=O)CC3)ccc2Sc2ccccc21 | 7.2% | 5.9% | ? | -2.3% | 18.7% | ?
CCN(CC)S(=O)(=O)c1ccc(N2CCCCC2)c(NC(=O)C2CCN(C(=O)c3ccc(F)cc3)CC2)c1 | ? | 1.0% | 11.7µM* | -2.7% | · | 9.28µM*
COc1ccc(Br)cc1C(=O)Nc1cccc(-c2nnc(-c3ccco3)o2)c1 | ? | -5.5% | · | · | -36.1% | ·
Nc1nccnc1C(=O)OCC(=O)Nc1cccc(S(=O)(=O)N2CCCCC2)c1 | 1.1% | 10.6%[11.6 µM] | 5.3% | 14.9% | 12.1% | ?
Cn1nnnc1Sc1ncnc2scc(-c3cccc(Br)c3)c12 | · | · | · | 3.2% | · | ·
Cc1cc(NC(=O)c2cccc(Br)c2)n[nH]1 | 13.4% | 2.3% | 62.4% | 2.5% | · | 202.2%
CCCn1c(SCC(=O)Nc2cccc(S(=O)(=O)NC3=NCCCCC3)c2)nc2ccccc2c1=O | -17.5% | 15.2% | 8.28µM* | 4.5% | · | 6.57µM*
NC(=O)[C@@H]1CCCN1Cc1c(C(=O)N2CCc3ccccc3C2)nc2ccc(Cl)cn12 | 4.5% | 16.5% | 35.4% | -2.4% | 7.9% | ?
O=C(O)c1cccc(N2C(=O)CSC2=S)c1 | 15.2% | 10.2% | · | -1.3% | 0.9% | 5.86µM*
C#CCNc1c2c(nc3ncnn13)CC(C)CC2 (centres undefined) | -13.4% | 12.3% | 7.5% | -1.0% | -1.8% | 24.9%
CC(C(=O)O)n1c2ccccc2c2cnn(C)c(=O)c21 (centres undefined) | 6.0% | 10.4% | 1.0% | 0.1% | 5.6% | 125.6%
CCOc1ccc(N(C)S(=O)(=O)c2ccc3[nH]cc(C(=O)NCC4CCCO4)c(=O)c3c2)cc1 (centres undefined) | 0.4% | -1.8% | 13.1µM* | 0.5% | -17.8% | ?
N#Cc1ccc(Oc2nc(Nc3ccc(F)cc3)nc(N3CCCC3)n2)cc1 | -4.5% | -4.6% | · | 14.6% | 3.8% | 4.15µM*
CC(=O)c1ccc(N2CCN(c3ccc(S(=O)(=O)NCCN(C)C)cc3[N+](=O)[O-])CC2)cc1 | ? | -5.5% | ? | -2.2% | -3.1% | ?
CCOc1ccccc1/C=N/OCC(=O)NCc1ccc(F)cc1 | 3.98µM* | 12.5% | -4.6% | -4.8% | · | 16.9%
COc1cccc(NC(=S)NCc2cccs2)c1 | -15.4% | -5.2%[2.32 µM] | 40.2% | -4.5% | 8.0% | 312.8%
C=CCn1c(SCC(=O)NC2CCCCC2)nnc1-c1cccnc1 | · | -1.5% | -8.5% | 3.3% | 16.9% | 77.6%
CC(NCCC1(Cc2ccccc2Cl)CCOC(C)(C)C1)c1cccs1 (centres undefined) | -4.7% | 6.4% | ? | -1.5% | -0.6% | 11.7µM*
C/C(=N\OCc1ccc(C#N)cc1)c1ccccc1 | 2.8% | 28.1% | 300.7% | -5.0% | · | 388.3%
CCn1cc(C(=O)NCCc2ccc(Cl)cc2)c(=O)c2cc(S(=O)(=O)N(C)C)ccc21 | 3.9% | 19.4% | ? | 8.2% | 2.3% | ?
SMILES | HCV inhibitor | AMA1 RON2 block | Pf growth 48h | SARS PLP yeast | NS1 inh | Pf growth 96h
CCOC(=O)c1nnn(-c2nc(N3CCCC3)nc(N3CCCC3)n2)c1-c1ccccc1 | 17.8µM* | 0.0% | ? | 3.8% | 1.5% | 2.3%
Cc1cccc(N2C(=O)CSC23CCCCC3)c1 | -0.5% | 3.0% | -20.6% | -12.7% | · | 1.47µM*
COc1ccc(C(=O)N2CCN(c3nc4ccccc4o3)CC2)cc1OC | 11.2µM* | -2.0% | · | 4.2% | -6.5% | -11.7%
COc1ccc(-n2ncc3c2CC(C)(C)CC3NC(=O)CN2CCOC2=O)cc1 (centres undefined) | ? | 18.7% | 17.6% | -1.8% | -11.1% | ?
CCc1nc(SCc2ccccc2C)n[nH]1 | 7.5% | 2.1% | -18.4% | 1.6% | -3.6% | 6.57µM*
CC[C@@H](CC1CCCCC1)C(=O)N(Cc1ccccc1)c1ccccc1 | 10µM* | 32.3% | · | -25.3% | · | ·
CC1CC(C)CN(C(=O)c2ccc(NS(=O)(=O)c3ccc4[nH]c(=O)[nH]c4c3)cc2)C1 (centres undefined) | -7.2% | -2.5% | ? | -5.7% | · | ?
O=C(CN1CCCC1)N1c2ccccc2Sc2ccc(C(F)(F)F)cc21 | ? | -5.6% | ? | 9.8% | -0.7% | 2.3%
O=C1NC(c2ccccc2)=C(c2ccccc2)C1=O | 2.5% | 1.1% | 16.5% | 1.7% | 5.3% | 10.4µM*
COc1ccc(-c2nnc(SCC(=O)N3CCCc4ccccc43)o2)cc1OC | 10.5% | 11.3% | -8.1% | -3.5% | -34.0% | 11.7µM*
C#CC(=O)N(c1ccc(OC)cc1OC)C(C(=O)NC1CCCC1)c1cccs1 (centres undefined) | 1.26µM* | -18.8% | 2.7% | 1.1% | 3.1% | -35.2%
Cc1sc(NC(=O)c2ccccc2)c(C(c2ccccn2)N2CCN(CCO)CC2)c1C (centres undefined) | ? | 10.2%[2.32 µM] | ? | 14.3% | 24.0% | -49.7%
Cc1csc(NC(=O)C2CCCN(S(=O)(=O)c3cccnc3)C2)n1 (centres undefined) | 1.6% | 0.4% | · | 0.1% | -4.0% | 8.9%
Cc1nnc(SCC(=O)Nc2sc3c(c2C#N)CCCC3)[nH]c1=O | -3.6% | -7.6% | 6.6% | -0.3% | 5.4% | 14.7µM*
Brc1ccc(Nc2ncnc3[nH]ncc23)cc1 | 16.7% | -0.1% | 16.9% | -1.3% | -0.2% | 8.3%
CCc1noc(C)c1C(=O)Nc1nc(-c2cc(C)ccc2C)c(C)s1 | 17.1% | 0.0% | ? | -6.6% | 21.2% | 10.4µM*
COc1cccc(-c2nnc(NC(=O)c3ccc4ncsc4c3)o2)c1 | ? | 57.9%[2.32 µM] | ? | ? | 24.3% | 13.1µM*

Source: PubChem BioAssay
